According to the supplement of paper PMC6555819:

Each sequence was assayed on VDR:RXRa (NR concentration 270 nM, RXRa partner concentration 90 nM) (assay: PBM binding z-score (relative to random genomic background probes); higher = stronger binding; sequences stand for … in GC…GCGATTGACAGCGTAGAATGAAGG).
Description: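 Protein-binding microarray (Agilent 4x180K custom design, double-stranded 60-nt probes: 5' GC cap, 34-nt variable region, 24-nt constant primer region; full probe sequence given). Purified or IVT nuclear receptor:RXRα heterodimers (3:1 NR:RXRα, mostly 270:90 nM) or homodimers were incubated for 1 h in PBS with 2% milk and no ligand, then detected with Alexa488 antibodies. Fluorescence from o1-orientation probes (~5 replicates averaged) was converted to z-scores against 500 random hg19 background probes. Variable regions are seed direct-repeat (DR0–DR5) sites, all their single-nucleotide variants and half-site ablations.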

Row | Sequence | PBM binding z-score
1 | GTTGCTAGGTCAGGTTGGTCAGCTAACGGGTACG | 0.892
2 | CCTACTGGGCCGTCAGGTCATTGATATCAACGTT | 1.32
3 | ACTAGTTGGTCAGCTGAGGTCAAACACAATTCGG | 4.9
4 | CCTAGCAGGCCCGGGTCACTCAAGCATTTCGCTT | 1.43
5 | GGAACGAGGCCAAAGTTGATAGCATCTGTCGACG | -0.112
6 | CCTGCTAGGTCATGGTCAGTTAATCTACAGTATG | 2.28
7 | TCTATTAGTTGATTAGGGCAGCCGAAACAGCGGA | 0.607
8 | ACAAACAGGTGAGTGAAGGTAACTCAGCTGGACG | -0.124
9 | ACAGACAGGTGATCAAGGTAACTCAGGCTATCAT | 0.483
10 | GCATATAGGTAATACAAGGTGAAGGTCCGATTGT | 0.155
11 | CGTCCAAGGTCAAGGACAGTGAAAGAGACTCGAA | 3.75
12 | TGTCAAAGTTCAAAGGAAACGTAAGTATCCACAC | 3.86
13 | TCTTGTAGATCAACAGGTGGTTAAGAAAGATCGA | 0.266
14 | CCAGACAGGTGAGAAGGTAACTGAGCCTCGATTA | -0.0476
15 | GCGACTGGGGCATCAGCAGGTTACGATAACTTAA | 0.0769
16 | GCTTACGGGTCACAGGTTATAGCATGAATAGAAT | 3.9
17 | GGATCGAGGGCAAGTTGATAGCAGAGTTTGATGG | 0.959
18 | GGAACGAGGGCATTCGAGTTGGTAGCATGGCGAT | 2.35
19 | TAGCATAGGTCATGGGCCAGTATACCACGCGAAC | 3.33
20 | ATCGAAAGGTAGAGGTGAGTATAGAGAAAGGGAA | 0.0851

Row | Sequence | PBM binding z-score
21 | TCTGCTAGGTCAGTTGCTCAGCTAACGAGCTGCC | -0.466
22 | TAGCCTAGGTCATGCAGGCCAGTATAGTGTCGGC | 3.25
23 | CTACCAAGGTGAACAAGGTCGTCGATTACTATTC | 5.98
24 | ATCTCTAGGTAAAAGTTCAGTCAATCCCGAGGAT | 1.45
25 | CCTACTAGGCCATTCAGAGGTCATTGATCATATG | 4.33
26 | GCTAGCAGGCCATCTGGGTCACTCAATGACGGGC | 1.04
27 | TCAAATAGGTAAAGGTGAAAGTCGAACGATATGA | 1.17
28 | CCAGACAGGTGAAAAGGTAACTCAGCCTCGATTA | 0.369
29 | ACTATTAGTTGAGACGAGGGCAAACGATAGGTTG | 0.775
30 | TGTTGTAGATCAAGCAGGTTAAGAAAGCCTGAGT | 0.0987
31 | TCTAGCAGGCCACAGGGTCACTCAAGAGGTACGG | 2.93
32 | AATATAGGGTCATCGTAGGCCAGAGTACGCACAG | 5.22
33 | CCTACTGGGCCAAGGTTATTGATCAGTCAAAGCA | -0.0867
34 | GGAACGAGGGCAAAATTGATAGCATCTGTCGACG | 0.352
35 | ATCGAAAGGGCGAGGTGAGTATAGAGAAAGGGAA | 0.361
36 | CCTACTGGGCCACCAGGTCATTGATATCAACGTT | 1.97
37 | AATACAGGGTCCCTAGGCCAGAGTAGGTACGAAT | -0.389
38 | ATCTCTAAGTAACAAGTTCAGTGAAAGAGAGGAC | 1.87
39 | CCGACTGGGGCAGAACGGTTACCATACCATCCGG | -0.643
40 | TTACCAAGGTGAGCCGAGGTCGTTGATCCAACTC | 4.51
